# Data published in PubChem BioAssay (NCI).
# “And” between values parts separate entries of the source, which are not always exact repeats. Equal values may be shown once. Compounds without any hit were thinned out: in the full panel of roughly 83,000, 20% have a hit.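 Percent growth is the endpoint: 0 to 100 indicates growth inhibition (40 means 60% inhibition), 0 means no net growth, and negative values indicate cell death.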 Values without a mark were called inactive. The source made the active and inactive calls. Rule for the calls: active = growth percent below 10; inactive = the rest.
# Legend:
# Assay in all cases: NCI-60 one-dose screen, 48 h (100 = growth as untreated, 0 = no growth, -100 = all killed)
# Conditions in all cases: 10 µM unless noted
# NCI-H23 lung = tested on: NCI-H23 lung
# NCI-H226 lung = tested on: NCI-H226 lung
# NCI-H322M lung = tested on: NCI-H322M lung
# HOP-62 NSCLC = tested on: HOP-62 NSCLC
# NCI-H460 lung = tested on: NCI-H460 lung
# HOP-92 NSCLC = tested on: HOP-92 NSCLC
# NCI-H522 lung = tested on: NCI-H522 lung
# A549/ATCC NSCLC = tested on: A549/ATCC NSCLC
# 786-0 renal = tested on: 786-0 renal
# COLO 205 colon = tested on: COLO 205 colon
# DU-145 prostate = tested on: DU-145 prostate
# K-562 leukemia = tested on: K-562 leukemia
# MALME-3M melanoma = tested on: MALME-3M melanoma
# MDA-MB-231 breast = tested on: MDA-MB-231 breast
# RXF 393 renal = tested on: RXF 393 renal
# SF-268 CNS = tested on: SF-268 CNS
# SF-295 CNS = tested on: SF-295 CNS
# SF-539 CNS = tested on: SF-539 CNS
# UACC-257 melanoma = tested on: UACC-257 melanoma
# M14 melanoma = tested on: M14 melanoma
SMILES,growth (NCI-H23 lung),growth (NCI-H226 lung),growth (NCI-H322M lung) [%],growth (HOP-62 NSCLC),growth (NCI-H460 lung),growth (HOP-92 NSCLC),growth (NCI-H522 lung),growth (A549/ATCC NSCLC),growth (786-0 renal),growth (COLO 205 colon),growth (DU-145 prostate),growth (K-562 leukemia),growth (MALME-3M melanoma),growth (MDA-MB-231 breast),growth (RXF 393 renal),growth (SF-268 CNS),growth (SF-295 CNS),growth (SF-539 CNS),growth (UACC-257 melanoma),growth (M14 melanoma)
CCC(=O)Oc1cc(Cl)c(Cl)cc1Cl,102%,97.7%,104,105%,104%,100%,99.8%,101%,98.2%,113%,103%,101%,108%,114%,113%,97.9%,96%,97.1%,95.8%,99.5%
CN(C)C(=O)c1cc2cnc(Nc3ccc(-c4csc5c(=S)cc(N6CCOCC6)oc45)cc3)nc2n1C1CCCC1,7.49% (active),15.8%,18.4,6.1% (active),3.26% (active),-5.69% (active),4.24% (active),5.94% (active),9.52% (active),-33.9% (active),16.9%,10%,17.8%,10.2%,-53.9% (active),11.1%,1.23% (active),-24.5% (active),4.13% (active),7.51% (active)
CCn1cc(C(=O)NN=C2CCCC2)c(=O)c2ccc(C)nc21,98.9%,82.9%,82.4,93.3%,92.9%,90.6%,88.8%,90.3%,93.1%,104%,109%,93.1%,91.8%,93.3%,103%,93.4%,92.8%,96.2%,90.1%,102%
O=C1CCc2c(sc3[nH]c(=S)n(Cc4ccc(Cl)cc4)c(=O)c23)C1,-12.9% (active),-8.6% (active),11.4,-11.5% (active),5.05% (active),-44.2% (active),-18.6% (active),5.35% (active),21%,-67.5% (active),23.7%,11%,1.17% (active),-24.7% (active),5.18% (active),18.7%,-6.67% (active),-57.4% (active),-14.9% (active),12.4%
O=[N+]([O-])c1cc(C(F)(F)F)ccc1Sc1ccc(C(F)(F)F)cc1[N+](=O)[O-],63.1%,90.9%,112,94.6%,74.4%,120%,77.9%,93.4%,103%,123%,64.4%,8.04% (active),61.9%,72.4%,93.1%,63%,106%,61.1%,76.3%,49%
COc1cc(-c2nc3occn3c2-c2ccnc(NCCCNS(=O)(=O)c3ccc(O)cc3)n2)ccc1F,92.6%,96.8%,113,95%,102%,86.7%,72.4%,94.3%,122%,45%,110%,80.6%,-7.42% (active),67.1%,105%,110%,91.6%,110%,54.4%,26.2%
COC(=O)c1nc(-c2ccc(C)cc2)oc1S(=O)(=O)c1ccc(Cl)cc1,91.3%,96%,99.6,97.4%,109%,95.1%,59.6%,100%,86.1%,70.5%,113%,9.37% (active),31%,87%,120%,97.1%,108%,96.6%,100%,79.7%
O=C(/C=C/c1ccccc1)c1cccs1,94.1% and 105%,103%,106,98.7% and 114%,93.3% and 109%,79.3%,73.6% and 94.2%,93.9% and 94.3%,89.5% and 94.2%,112% and 120%,97.8% and 93.1%,106% and 71.2%,119%,111% and 109%,106% and 102%,98.4% and 98.3%,97.7% and 95.1%,105% and 111%,96.3% and 106%,98.1% and 112%
